Data on 29 compounds can be found in PubChem BioAssay (NCATS).

A short description of assay [1]: qHTS of pediatric cancer cell lines to identify multiple opportunities for drug repurposing: Primary screen for MG 63 (6-TG R) cells (AID 1347105). Further: nearly all actives have a fitted effect of over 50% in size. Summed up: (§1)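 Primary screen of approved and investigational compounds on cells in growth media at 37 degrees C, 5% CO2. MIPE set at 11-point and NPC set at 8-point dilutions; viability scored by ATP-based luminescence at 48 hours.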
A general note: qHTS replaces the single test concentration by a dilution series.

Assay [2] in a line: qHTS of pediatric cancer cell lines to identify multiple opportunities for drug repurposing: Primary screen for control Hh wild type fibroblast cells (AID 1347106).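 Further: series mostly up to about 46 µM; a drop in luminescence marks cytotoxicity and a rise apparent proliferation; nearly all actives have a fitted effect of over 55% in size.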 Summed up:
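Viability after 48 h compound treatment at 37C, 500-1,000 cells/well, read as ATP luminescence with CellTiter-Glo. Primary screens used 11-point (MIPE, 0.78 nM-46 µM) or 8-point (NPC, 0.59 nM-46 µM) final concentrations; follow-up screens used 11-point dilutions.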

The nature of assay [3]: qHTS of pediatric cancer cell lines to identify multiple opportunities for drug repurposing: Primary screen for Rh30 cells (AID 1347107). Further: series mostly up to about 46 µM; nearly all actives have a fitted effect of over 75% in size. Summed up: (§2)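 Cells (500-1,000/well) rested 5 h, then received compounds for 48 h; metabolically active cells were measured by CellTiter-Glo luminescence. Final concentrations spanned up to 46 µM (MIPE, 11-point) or 0.59 nM-46 µM (NPC, 8-point) in primary screens, 11-point in follow-ups.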

The nature of assay [4]: qHTS of pediatric cancer cell lines to identify multiple opportunities for drug repurposing: Primary screen for Rh41 cells (AID 1347108).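 Further: series mostly up to about 46 µM; luminescence drop marks cytotoxic hits; nearly all actives have a fitted effect of over 70% in size.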 Summed up: as §1
Assay [5] in a line: qHTS of pediatric cancer cell lines to identify multiple opportunities for drug repurposing: Confirmatory screen for SK-N-MC cells (AID 1347111).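 Further: cells exposed to compound for 48 h before the readout; nearly all actives have a fitted effect of over 70% in size.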 The gist of the method: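 Seed 500-1,000 cells/well; rest 5 h at 37 degrees C. Pin-transfer compounds, 11-point titration. Incubate 48 h. Add CellTiter-Glo, 15 min RT, read luminescence.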
Assay [6] can be described thus: qHTS of pediatric cancer cell lines to identify multiple opportunities for drug repurposing: Confirmatory screen for BT-12 cells (AID 1347112). Further: nearly all actives have a fitted effect of over 55% in size. Summed up:
as §2

The nature of assay [7]: qHTS of pediatric cancer cell lines to identify multiple opportunities for drug repurposing: Confirmatory screen for LAN-5 cells (AID 1347113). Further: nearly all actives have a fitted effect of over 65% in size. Summed up: as §2
A short description of assay [8]: qHTS of pediatric cancer cell lines to identify multiple opportunities for drug repurposing: Confirmatory screen for DAOY cells (AID 1347114). Further: nearly all actives have a fitted effect of over 65% in size. Summed up: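 Viability measured as metabolically active cells via CellTiter-Glo luminescence following 48 hours of compound exposure, 11-point dilutions in confirmatory testing. 500-1,000 cells/well plated 5 hours before dosing; controls were DMSO and 2.3 µM bortezomib.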

The nature of assay [9]: qHTS of pediatric cancer cell lines to identify multiple opportunities for drug repurposing: Confirmatory screen for NB-EBc1 cells (AID 1347115).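 Further: cells exposed to compound for 48 h before the viability read; nearly all actives have a fitted effect of over 45% in size.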 Summed up: as §2

Results filed as inconclusive are left out. Unmarked numbers belong to inactive results. Activity calls are given as the source filed them. The call rests on the fitted dose curve; in most records, active means well fitted curve in the direction sought with a large enough effect; inconclusive means small, poorly fitted or top-dose-only effect, or another doubt; inactive means no such curve, though single readings can be large; an effect the other way counts as inactive or inconclusive.

On to `N[C@@H](CCC(=O)N[C@@H](CS)C(=O)NCC(=O)O)C(=O)O`, for which the Potency entry in [1], in assay [2], in assay [3] and in assay [4] was “inactive” each time.
Regarding `Nc1nc2ncc(CNc3ccc(C(=O)N[C@@H](CCC(=O)O)C(=O)O)cc3)nc2c(=O)[nH]1`, the Potency result in assay [1], in assay [2], in [3] and in assay [4] was “inactive” throughout.
Regarding `CCN(CCCCOC(=O)c1ccc(OC)c(OC)c1)C(C)Cc1ccc(OC)cc1` (centres undefined), the Potency entry in assay [1], in assay [2] and in assay [4] was “inactive” throughout.
For `Clc1ccc2c(c1)CCc1cccnc1C2=C1CCNCC1`, the Potency result in assay [1], in assay [2] and in assay [4] was “inactive” throughout.
Consider `CC(Cc1ccccc1)(NC(=O)CN)c1ccccc1` (centres undefined), for which the Potency entry in assay [1], in assay [2], in assay [3] and in assay [4] was “inactive” in each case.
Regarding `C[C@]12C=CC(=O)C=C1[C@@H](F)C[C@@H]1[C@@H]2[C@@H](O)C[C@@]2(C)[C@H]1CC[C@]2(O)C(=O)CO`, the Potency result in assay [1], in assay [2], in assay [3], in [4], in assay [5] and in assay [6] was “inactive” throughout. Moreover, the Potency result in [7], in assay [8] and in assay [9] was “inactive” each time.
For `Oc1ccc(Cl)cc1Sc1cc(Cl)ccc1O`, the Potency entry in assay [2] is “inactive”.
With `Cc1ccnc(NS(=O)(=O)c2ccc(N)cc2)n1`, the Potency result in assay [2], in assay [3] and in assay [4] was “inactive” throughout.
Take `COc1cc2c(cc1OC)C(C(C(=O)N(CCc1ccc(OC)c(OC)c1OC)CCc1ccc(OC)c(OC)c1OC)c1ccccc1)=NCC2` (centres undefined): the Potency entry in [2] and in assay [3] was “inactive” throughout.
On to `NC(=O)C(=O)N/N=C/c1ccc([N+](=O)[O-])o1`, for which the Potency entry in assay [2] is “inactive”.
As to `Cc1c(C)n(Cc2ccccc2)c2ccc(C(=O)OCCN(C)C)cc12`, the Potency result in assay [2], in [3] and in [4] was “inactive” throughout.
For `CC1=C(C(=O)OC(C)C)C(c2cccc([N+](=O)[O-])c2)C(C(=O)OC2CN(C(c3ccccc3)c3ccccc3)C2)=C(N)N1` (centres undefined), the Potency entry in assay [2] was “inactive”.
In the case of `CCCCCCCCCCCCCCCCOP(=O)([O-])OCC[N+](C)(C)C`, the Potency entry in assay [2] was “inactive”.
Turning to `O=C(O)CNC(=O)c1ccccc1`, the Potency result in [2], in assay [3] and in [4] was “inactive” in each case.
As to `C/C=C(/C(=C/C)c1ccc(O)cc1)c1ccc(O)cc1`, the Potency result in assay [2], in assay [3] and in assay [4] was “inactive” in each case.
Consider `O=C(Nc1ccc(Cl)c(Cl)c1)C1CC1`, for which the Potency entry in assay [2], in [3] and in [4] was “inactive” throughout.
As to `C#C[C@]1(O)CC[C@H]2[C@@H]3CCc4cc(OC5CCCC5)ccc4[C@H]3CC[C@@]21C`, the Potency result in [2], in assay [3] and in [4] was “inactive” in each case.
Turning to `O=C(Nc1ccc(Oc2ccc(Cl)cc2)c(Cl)c1)c1cc(I)cc(I)c1O`, the Potency entry in assay [2], in assay [3] and in assay [4] was “inactive” each time.
Take `CCCCOc1ccc(OCCCN2CCOCC2)cc1`: the Potency entry in assay [2], in assay [3] and in assay [4] was “inactive” each time.
Take `CC(=O)CC(c1ccc([N+](=O)[O-])cc1)c1c(O)c2ccccc2oc1=O` (centres undefined): the Potency result in [2], in assay [3] and in assay [4] was “inactive” in each case.
`CN(C/C=C/c1ccccc1)Cc1cccc2ccccc12`: the Potency entry in [2], in [3] and in [4] was “inactive” in each case.
With `CCCSS/C(CCO)=C(\C)N(C=O)Cc1cnc(C)nc1N`, the Potency entry in assay [2] and in assay [3] was “inactive” each time.
For the compound `CCCCOc1ccc(C(=O)CCN2CCCCC2)cc1`, the Potency entry in assay [2] and in assay [3] was “inactive” throughout.
Take `COc1cc(N)c(Cl)cc1C(=O)NC1CCN(CCCOc2ccc(F)cc2)CC1OC` (centres undefined): the Potency result in assay [2], in assay [3] and in assay [4] was “inactive” each time.
As to `CCN(CC)CCOC(=O)C(c1ccccc1)C1CCCCC1` (centres undefined), the Potency entry in assay [2] and in [3] was “inactive” each time.
As to `c1ccc(OCc2ccc(CCCN3CCOCC3)cc2)cc1`, the Potency result in [2], in [3] and in [4] was “inactive” in each case.
With `C#C[C@]1(O)CC[C@H]2[C@@H]3CCC4=CC(=O)CC[C@@H]4[C@H]3CC[C@@]21C`, the Potency entry in assay [2], in assay [3] and in [4] was “inactive” in each case.
With `CCCCOc1cc(C(=O)NCCN(CC)CC)c2ccccc2n1`, the Potency result in [2], in assay [3] and in assay [4] was “inactive” each time.
With `CN1CCN(CCCN2c3ccccc3Sc3ccc(S(=O)(=O)N(C)C)cc32)CC1`, the Potency result in assay [2], in assay [3] and in assay [4] was “inactive” throughout.
